We go through 30 sequences from PubChem BioAssay AID1508600 (Functional Genomics Laboratory (NCATS/FGL), 2020).

Hit rate of the full screen: of about 53,000 sequences, about 3,700 (7%) were called active. The entries come from a sample that favours actives as a whole. A number with no mark means an inactive call.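 Rule for the calls: active = gene knockdowns whose robust z-score for IL-1 alpha signal is at least 2 or at most -2, so actives lie on both sides; inactive = the rest.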

This assay can be described thus: Components of the Cytosolic LPS Sensing Pathway: Gene Identification via Genome-wide siRNA Screen.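 Note: robust z of the log signal after scaling to non-targeting control siRNA wells of the plate.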 To be noted: RAW264.7 macrophages, IL-1a HTRF, actives lie on both sides, screened at 100 nM (by protocol), cells primed 5 h with Pam3CSK4 first. Put shortly:
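Supernatant IL-1a by HTRF from RAW264.7 cells primed with Pam3CSK4 (5 hours) and transfected with LipidA (24 hour) after 48h siRNA knockdown at 100 nM; cell viability checked with CellTiter-Glo.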
Consider GCGAUGCUCCUAAUUCUUATT against Dusp21, for which the z-score was -1.18.

In the case of GCCUCAUCAAUCCACUGCATT against Mtss2, the z-score is -0.956.

Take GAGGUCAUUAUACCAUUGGTT against Tuba3b: the z-score is 0.554.

As to GGUUAGUUCCUUAAAUUCCTT against BC016579, the z-score was 1.21.

Turning to GCCCUUAUUAAACCAUUUGTT against Usp9x, the z-score was -0.641.

As for UGACUUUUGGACACGAGGCTT against Trim15, the z-score was -0.159.

GCAAGUGAUGAAUGCUUACTT against Ncln: the z-score was -2.62 (active).

For the sequence CCAUGAAGAACAAGAAAACTT against 1700010D01Rik, the z-score is 0.239.

In the case of GCCUUUGGAAGUUCAGAACTT against Rnf216, the z-score is -1.07.

In the case of GGUAUUCACACUGAAGCCCTT against H2-DMa, the z-score is 0.108.

As for CCCAUGUAAGGAUGUGUCGTT against Frmd5, the z-score was 0.761.

For GCUUUAAUUGUGAAAGCACTT against Miga1, the z-score was -2.26 (active).

In the case of GCCCGCCUAUUUGAAAGCATT against Zfp740, the z-score was 0.839.

GGACCAGUUAUCCUCACUGTT against Eapp: the z-score is -0.514.

For the sequence GCACCAAUCAAUGAGGAGATT against Was, the z-score is -0.785.

As for GCACAACGACCUUUCCAGGTT against Chst12, the z-score is -0.561.

For CGACACUCAAUGUGAACUUTT against Grtp1, the z-score was -0.881.

As for GCCUCAACAUGAUCCCGAGTT against Ccdc172, the z-score is -3.34 (active).

Consider GCCACCAGUGAAUAAUACATT against Hyal6, for which the z-score is 0.459.

On to CGAAAAAGGGCUUUUAACUTT against Ndufs1, for which the z-score is 0.757.

Take GGAAGAAAUGGAAUUGAAGTT against Pcdhga6: the z-score was 0.649.

For the sequence GGAAAUUGUGAGAAGAACUTT against Slx4ip, the z-score was 2.33 (active).

In the case of CGAAGGUCAAACAGUUUGATT against Stxbp6, the z-score was -0.558.

Regarding GGAAAGCAAUGCAUUACAATT against Zbtb6, the z-score was 0.149.

Consider CGGGUAUCAUCGAUUAUGGTT against Tnfaip6, for which the z-score was -0.356.

As for GGAGAAAUUCGACUGAAAATT against Pcdhb13, the z-score is 3.47 (active).

With GGUUAUCAGAGGUUUAGUUTT against Oser1, the z-score was 0.23.

For the sequence GGUCAACCUUGAACUAAUATT against Dhx57, the z-score was 0.452.

Consider GGAUCUCGCUGGCAAUAAUTT against Gpr45, for which the z-score is -0.222.

Regarding GCAAAAGCGGGUCAAAAAATT against Lrrc72, the z-score is 2.27 (active).
